Laboratory results as given in article PMC7862700, “An all-to-all approach to the identification of sequence-specific readers for epigenetic DNA modifications on cytosine”.

Key:
Assay in all cases: DAPPL (digital affinity profiling via proximity ligation, sequencing); 10 mM Tris-HCl pH 7.5, 50 mM NaCl, 1 mM DTT, 4% glycerol, room temperature, 30 min; GST-TFs on glutathione beads, 16-mer random dsDNA library, 0.1% formaldehyde crosslink after washing; high values mean tight binding
[1] = biological target: ELF1 (Homo sapiens, UniProt P32519 1-619); conditions: protein: recombinant; tags: N-terminal GST; dsDNA, one strand shown
Chain of ELF1 (P32519 whole entry, the tested form may be a part): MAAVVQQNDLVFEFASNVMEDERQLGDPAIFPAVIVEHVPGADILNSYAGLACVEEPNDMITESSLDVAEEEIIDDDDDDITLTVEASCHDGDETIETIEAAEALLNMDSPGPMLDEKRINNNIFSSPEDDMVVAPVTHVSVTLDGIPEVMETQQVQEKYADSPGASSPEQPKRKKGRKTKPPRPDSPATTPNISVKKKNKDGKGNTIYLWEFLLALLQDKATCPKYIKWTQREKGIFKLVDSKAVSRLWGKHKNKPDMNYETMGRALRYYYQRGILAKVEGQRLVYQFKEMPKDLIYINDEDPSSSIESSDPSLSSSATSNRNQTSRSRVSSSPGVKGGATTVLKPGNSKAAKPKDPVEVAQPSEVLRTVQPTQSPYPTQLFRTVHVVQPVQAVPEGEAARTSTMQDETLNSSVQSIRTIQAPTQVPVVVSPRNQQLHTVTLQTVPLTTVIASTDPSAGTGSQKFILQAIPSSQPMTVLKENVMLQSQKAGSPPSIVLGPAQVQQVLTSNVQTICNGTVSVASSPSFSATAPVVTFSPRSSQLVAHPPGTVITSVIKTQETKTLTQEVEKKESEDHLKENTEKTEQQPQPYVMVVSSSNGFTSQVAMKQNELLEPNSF
Outline: (§1)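 In yeast, human transcription factors were expressed with a GST fusion, then pulled down on glutathione beads and given DNA barcodes. Pooled with a tag-only sample, they were exposed to 200 nmole of a 16-mer random double-stranded DNA library (Tris/NaCl/DTT/glycerol buffer, room temperature, 30 min), washed, crosslinked with 0.1% formaldehyde, proximity-ligated using BsaI/T4 ligase for 1 h at 37 °C, PCR-amplified and read on an Illumina NextSeq500. Each hexamer's frequency of reads for a factor, divided by the matching frequency for the tag-only sample, gives the binding signal.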

[2] = biological target: T1, ELK3 (Homo sapiens, UniProt P41970 1-407); conditions: protein: recombinant; tags: N-terminal GST; dsDNA, one strand shown
T1 sequence: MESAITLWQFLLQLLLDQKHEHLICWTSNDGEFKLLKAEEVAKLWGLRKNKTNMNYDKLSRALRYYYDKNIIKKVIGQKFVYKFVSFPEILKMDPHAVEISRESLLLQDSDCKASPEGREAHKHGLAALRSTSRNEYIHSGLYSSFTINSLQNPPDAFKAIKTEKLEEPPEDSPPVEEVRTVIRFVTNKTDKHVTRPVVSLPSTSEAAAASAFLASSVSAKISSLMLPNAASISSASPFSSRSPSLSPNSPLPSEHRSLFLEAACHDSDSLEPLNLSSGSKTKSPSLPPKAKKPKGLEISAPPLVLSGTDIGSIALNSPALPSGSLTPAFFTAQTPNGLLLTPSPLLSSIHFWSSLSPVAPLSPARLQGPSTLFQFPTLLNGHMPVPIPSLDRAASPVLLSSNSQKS
Outline: as §1

[3] = biological target: HSF1 (Homo sapiens, UniProt Q00613 1-529); conditions: protein: recombinant; tags: N-terminal GST; chain copies: 3; dsDNA, one strand shown
Chain of HSF1 (Q00613 whole entry): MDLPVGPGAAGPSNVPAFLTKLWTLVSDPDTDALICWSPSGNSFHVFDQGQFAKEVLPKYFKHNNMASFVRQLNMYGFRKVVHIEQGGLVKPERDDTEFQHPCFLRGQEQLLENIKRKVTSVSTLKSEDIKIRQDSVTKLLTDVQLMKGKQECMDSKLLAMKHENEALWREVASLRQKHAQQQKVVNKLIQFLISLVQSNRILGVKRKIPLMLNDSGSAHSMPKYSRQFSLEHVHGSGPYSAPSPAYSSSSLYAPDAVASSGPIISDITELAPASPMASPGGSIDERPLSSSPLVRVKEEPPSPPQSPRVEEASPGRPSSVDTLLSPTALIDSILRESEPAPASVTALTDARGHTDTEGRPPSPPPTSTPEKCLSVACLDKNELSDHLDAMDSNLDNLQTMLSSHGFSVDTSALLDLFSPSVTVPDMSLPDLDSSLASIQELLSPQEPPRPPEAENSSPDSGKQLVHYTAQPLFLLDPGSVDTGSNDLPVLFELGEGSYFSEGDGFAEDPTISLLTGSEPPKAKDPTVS
Outline: as §1

[4] = biological target: ELF4 (Homo sapiens, UniProt Q99607 1-663); conditions: protein: recombinant; tags: N-terminal GST; dsDNA, one strand shown
Chain of ELF4 (Q99607 whole entry): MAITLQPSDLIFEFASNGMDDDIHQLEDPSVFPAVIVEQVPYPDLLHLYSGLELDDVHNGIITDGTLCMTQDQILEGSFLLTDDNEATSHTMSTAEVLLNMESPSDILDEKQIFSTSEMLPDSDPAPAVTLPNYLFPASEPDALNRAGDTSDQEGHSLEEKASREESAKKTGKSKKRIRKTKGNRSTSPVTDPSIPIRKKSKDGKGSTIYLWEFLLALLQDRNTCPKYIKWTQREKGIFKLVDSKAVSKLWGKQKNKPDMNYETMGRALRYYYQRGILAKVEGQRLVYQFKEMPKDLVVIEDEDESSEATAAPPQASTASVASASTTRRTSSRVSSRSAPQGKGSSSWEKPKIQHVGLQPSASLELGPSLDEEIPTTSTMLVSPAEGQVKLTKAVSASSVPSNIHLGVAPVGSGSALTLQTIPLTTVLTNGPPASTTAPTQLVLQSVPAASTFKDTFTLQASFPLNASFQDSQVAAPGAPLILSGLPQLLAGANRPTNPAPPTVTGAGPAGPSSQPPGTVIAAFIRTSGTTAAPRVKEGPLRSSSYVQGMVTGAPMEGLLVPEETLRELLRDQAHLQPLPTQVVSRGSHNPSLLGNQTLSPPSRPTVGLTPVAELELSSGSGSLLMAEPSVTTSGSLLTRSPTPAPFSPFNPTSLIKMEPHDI
Outline: as §1

[5] = biological target: T2, ETV2 (Homo sapiens, UniProt O00321 1-342); conditions: protein: recombinant; tags: N-terminal GST; dsDNA, one strand shown
T2 sequence: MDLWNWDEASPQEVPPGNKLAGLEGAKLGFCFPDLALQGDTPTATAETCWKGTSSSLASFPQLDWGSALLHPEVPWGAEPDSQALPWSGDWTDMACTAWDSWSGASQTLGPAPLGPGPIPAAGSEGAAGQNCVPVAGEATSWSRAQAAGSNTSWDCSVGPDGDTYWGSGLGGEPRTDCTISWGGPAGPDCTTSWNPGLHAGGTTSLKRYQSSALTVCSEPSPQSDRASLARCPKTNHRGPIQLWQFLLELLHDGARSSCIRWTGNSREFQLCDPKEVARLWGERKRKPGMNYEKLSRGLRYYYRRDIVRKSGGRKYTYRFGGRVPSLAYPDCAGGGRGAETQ
Outline: as §1

[6] = biological target: T3, ELF3 (Homo sapiens, UniProt P78545 1-371); conditions: protein: recombinant; tags: N-terminal GST; dsDNA, one strand shown
T3 sequence: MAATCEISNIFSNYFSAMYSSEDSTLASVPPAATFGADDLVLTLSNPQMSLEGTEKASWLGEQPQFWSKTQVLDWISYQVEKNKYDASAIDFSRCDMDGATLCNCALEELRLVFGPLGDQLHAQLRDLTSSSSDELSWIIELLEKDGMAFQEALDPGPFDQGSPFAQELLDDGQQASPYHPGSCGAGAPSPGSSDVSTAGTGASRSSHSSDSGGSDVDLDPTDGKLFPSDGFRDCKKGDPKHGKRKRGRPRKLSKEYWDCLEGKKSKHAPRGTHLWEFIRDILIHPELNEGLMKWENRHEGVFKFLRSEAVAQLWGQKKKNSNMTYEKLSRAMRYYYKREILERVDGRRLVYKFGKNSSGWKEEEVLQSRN
Outline: as §1

[7] = biological target: ETV6 (Homo sapiens, UniProt P41212 1-452); conditions: protein: recombinant; tags: N-terminal GST; dsDNA, one strand shown
Chain of ETV6 (P41212 whole entry): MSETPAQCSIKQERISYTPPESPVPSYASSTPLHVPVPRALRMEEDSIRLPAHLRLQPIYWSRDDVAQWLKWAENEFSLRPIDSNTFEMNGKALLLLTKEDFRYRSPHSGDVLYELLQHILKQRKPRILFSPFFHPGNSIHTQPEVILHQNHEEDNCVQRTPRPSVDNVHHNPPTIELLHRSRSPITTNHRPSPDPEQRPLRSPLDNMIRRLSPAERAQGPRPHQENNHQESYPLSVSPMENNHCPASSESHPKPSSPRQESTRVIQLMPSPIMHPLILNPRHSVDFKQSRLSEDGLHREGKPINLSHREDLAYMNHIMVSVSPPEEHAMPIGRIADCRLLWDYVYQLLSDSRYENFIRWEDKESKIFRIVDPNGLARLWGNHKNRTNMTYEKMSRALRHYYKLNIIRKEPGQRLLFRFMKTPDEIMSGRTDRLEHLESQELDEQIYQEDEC
Outline: as §1

[8] = biological target: T4, EHF (Homo sapiens, UniProt Q9NZC4 1-300); conditions: protein: recombinant; tags: N-terminal GST; dsDNA, one strand shown
T4 sequence: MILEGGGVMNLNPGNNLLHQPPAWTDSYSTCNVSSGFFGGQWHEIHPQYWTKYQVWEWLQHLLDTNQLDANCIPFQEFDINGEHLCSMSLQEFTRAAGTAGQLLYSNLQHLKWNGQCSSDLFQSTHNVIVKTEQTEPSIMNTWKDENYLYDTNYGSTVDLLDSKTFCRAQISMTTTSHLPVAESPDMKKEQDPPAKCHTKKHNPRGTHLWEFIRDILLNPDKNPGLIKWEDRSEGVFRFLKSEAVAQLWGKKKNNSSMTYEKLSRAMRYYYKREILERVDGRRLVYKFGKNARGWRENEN
Outline: as §1

[9] = biological target: T5, ELK4 (Homo sapiens, UniProt P28324-2 1-405); conditions: protein: recombinant; tags: N-terminal GST; dsDNA, one strand shown
T5 sequence: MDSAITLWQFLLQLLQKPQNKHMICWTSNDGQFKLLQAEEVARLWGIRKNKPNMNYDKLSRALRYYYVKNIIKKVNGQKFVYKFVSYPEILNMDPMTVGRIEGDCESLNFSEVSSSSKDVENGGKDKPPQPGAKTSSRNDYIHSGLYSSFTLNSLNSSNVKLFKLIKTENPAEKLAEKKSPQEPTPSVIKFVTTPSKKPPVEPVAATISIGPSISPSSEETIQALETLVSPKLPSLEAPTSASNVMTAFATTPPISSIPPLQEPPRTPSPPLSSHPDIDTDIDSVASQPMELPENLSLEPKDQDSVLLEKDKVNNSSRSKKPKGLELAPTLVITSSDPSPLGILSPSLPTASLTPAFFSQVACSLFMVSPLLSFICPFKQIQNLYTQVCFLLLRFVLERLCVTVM
Outline: as §1

[10] = biological target: CRX (Homo sapiens, UniProt O43186 1-299); conditions: protein: recombinant; tags: N-terminal GST; dsDNA, one strand shown
Chain of CRX (O43186 whole entry): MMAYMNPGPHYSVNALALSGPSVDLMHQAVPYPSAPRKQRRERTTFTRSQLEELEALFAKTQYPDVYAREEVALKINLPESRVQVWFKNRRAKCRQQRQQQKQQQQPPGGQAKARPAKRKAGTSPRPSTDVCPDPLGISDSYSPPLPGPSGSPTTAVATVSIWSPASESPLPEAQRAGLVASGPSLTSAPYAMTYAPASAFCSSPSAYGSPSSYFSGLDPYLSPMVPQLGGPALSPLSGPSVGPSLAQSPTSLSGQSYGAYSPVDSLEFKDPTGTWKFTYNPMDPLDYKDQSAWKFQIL
Outline: as §1

[11] = biological target: T6, ERF (Homo sapiens, UniProt P50548 1-548); conditions: protein: recombinant; tags: N-terminal GST; dsDNA, one strand shown
T6 sequence: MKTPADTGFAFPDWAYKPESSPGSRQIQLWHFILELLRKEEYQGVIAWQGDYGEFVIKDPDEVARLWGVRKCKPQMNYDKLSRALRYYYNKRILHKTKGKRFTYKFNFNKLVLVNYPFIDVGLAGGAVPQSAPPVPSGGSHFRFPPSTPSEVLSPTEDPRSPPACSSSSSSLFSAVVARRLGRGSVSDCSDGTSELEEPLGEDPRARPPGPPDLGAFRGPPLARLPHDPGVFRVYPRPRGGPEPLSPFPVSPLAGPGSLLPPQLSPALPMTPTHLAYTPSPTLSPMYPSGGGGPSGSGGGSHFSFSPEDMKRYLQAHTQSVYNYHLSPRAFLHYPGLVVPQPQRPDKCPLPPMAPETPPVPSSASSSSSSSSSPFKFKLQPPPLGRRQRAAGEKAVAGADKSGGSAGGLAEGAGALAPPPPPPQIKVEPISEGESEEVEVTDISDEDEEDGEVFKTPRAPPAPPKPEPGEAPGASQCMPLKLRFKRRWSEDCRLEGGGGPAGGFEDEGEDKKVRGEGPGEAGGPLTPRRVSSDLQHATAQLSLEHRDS
Outline: as §1

Sequence	binding signal [1]	binding signal [2]	binding signal [3]	binding signal [4]	binding signal [5]	binding signal [6]	binding signal [7]	binding signal [8]	binding signal [9]	binding signal [10]	binding signal [11]
GAATGA	1 fold enrichment (6-mer frequency, TF over GST control)	1.02 fold enrichment (6-mer frequency, TF over GST control)	1.15 fold enrichment (6-mer frequency, TF over GST control)	1 fold enrichment (6-mer frequency, TF over GST control)	1.11 fold enrichment (6-mer frequency, TF over GST control)	1.07 fold enrichment (6-mer frequency, TF over GST control)	1.02 fold enrichment (6-mer frequency, TF over GST control)	–	–	–	–
CATTAG	1.05 fold enrichment (6-mer frequency, TF over GST control)	–	1.07 fold enrichment (6-mer frequency, TF over GST control)	–	1.03 fold enrichment (6-mer frequency, TF over GST control)	–	–	1 fold enrichment (6-mer frequency, TF over GST control)	1.1 fold enrichment (6-mer frequency, TF over GST control)	1.26 fold enrichment (6-mer frequency, TF over GST control)	1.01 fold enrichment (6-mer frequency, TF over GST control)
